TEAD-YAP block = TEAD-YAP interaction inhibition; inhibition, % at 9.12 µM; 640,000 compounds, 1.4% hits; AID 1259422; HEK-TIYL cells, TEAD-Gal4/YAP UAS-luciferase luminescence; in the data active = inhibition above about 32%;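 also: 0% = median of test compound wells and 100% = reference inhibitor wells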
MITF inh = human MITF inhibition, primary screen; O75030; AlphaScreen MITF homodimerization, bead proximity signal; inhibition, % at 2.6 µM; 650,000 compounds, 0.91% hits; AID 1259374; in the data active = inhibition above about 50%;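 also: 0% = vehicle wells with protein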
FBW7 activator = activators of human E3 ligase FBW7 | Q969H0 | AlphaScreen FBW7–phospho-cyclin E peptide binding, activator screen | normalized activity (activation), % at 26.1 µM | 650,000 compounds, 0.13% hits; in the data active = normalized activity above about 1.9%;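 also: purified mutant Fbw7 with reduced substrate affinity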
Target sequence (Q969H0 whole entry, looked up): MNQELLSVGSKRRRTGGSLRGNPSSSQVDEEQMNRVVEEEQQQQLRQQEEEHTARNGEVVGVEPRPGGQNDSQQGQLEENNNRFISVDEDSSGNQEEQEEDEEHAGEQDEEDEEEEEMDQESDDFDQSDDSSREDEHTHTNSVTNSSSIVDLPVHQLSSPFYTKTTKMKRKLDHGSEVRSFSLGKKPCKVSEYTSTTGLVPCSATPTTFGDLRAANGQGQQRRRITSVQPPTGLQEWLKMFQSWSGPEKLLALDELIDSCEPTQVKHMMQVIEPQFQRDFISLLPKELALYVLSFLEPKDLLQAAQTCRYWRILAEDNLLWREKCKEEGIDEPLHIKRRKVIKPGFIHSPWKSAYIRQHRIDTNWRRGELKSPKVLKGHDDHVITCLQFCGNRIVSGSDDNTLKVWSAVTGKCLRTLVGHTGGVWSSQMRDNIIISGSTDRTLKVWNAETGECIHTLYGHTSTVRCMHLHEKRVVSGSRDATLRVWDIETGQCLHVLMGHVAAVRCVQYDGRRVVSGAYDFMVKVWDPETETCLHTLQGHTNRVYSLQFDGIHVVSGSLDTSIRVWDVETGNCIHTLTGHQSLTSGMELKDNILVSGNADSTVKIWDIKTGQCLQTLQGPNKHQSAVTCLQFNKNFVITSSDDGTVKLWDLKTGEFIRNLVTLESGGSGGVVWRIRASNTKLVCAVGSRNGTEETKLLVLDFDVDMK
GPR151 ag = human GPR151 activation; PathHunter beta-arrestin GPR151 cells, luminescence; 650,000 compounds, 1% hits; Q8TDV0; activation, % at 11.2 µM; in the data active = activation above about 4.9%;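 also: 0% = median of compound wells and 100% = cells with positive control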
GPR151 confirm = human GPR151 activation, confirmation screen | shares compounds with GPR151 ag | GPR151 PathHunter beta-arrestin cells, luminescence, 90 min; % of EA-reagent control over plate median | activation, % at 11.2 µM | 6,700 tested, under 10 active | AID 1508609;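 active = mean percent activation across replicates above the confirmation screen cutoff of 4.91%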
GPR119 counter = activates human GPR119 in a GPR151 counter-screen. GPR119 PathHunter beta-arrestin cells, luminescence, 90 min; 0 = compound-well median, 100 = enzyme-acceptor control. AID 1508611. 6,700 compounds, 0.3% hits. shares compounds with GPR151 ag. activation, % at 11.2 µM;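 active = mean percent activation in the counterscreen above 29.09%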;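 also: counterscreen on off-target GPR119 to flag nonselective hits from the GPR151 activator screen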
The depositor's hits bear a star; ! = not active in a repeat. The list is not random: actives were taken first. Their share in the collection is about 3.4%.

Screening O=C(CN1CCN(c2ccccc2)CC1)Nc1ccc(Br)cc1C(=O)c1ccccc1Br returned TEAD-YAP block -2.6, MITF inh 12.2, FBW7 activator 0.1 and GPR151 ag 1.1.
`O=C(CCCN1CCC2(CC1)C(=O)N(Cc1cccc(F)c1)CN2c1ccccc1)c1ccc(F)cc1` gave MITF inh 15.9, FBW7 activator -0.1, GPR151 ag 6.7*, GPR151 confirm 0.2 and GPR119 counter 1.1.
For C[C@]12CC[C@H](O)C[C@H]1CC[C@@H]1[C@@H]2C[C@@H](O)[C@]2(C)[C@@H](C3=CC(=O)OC3)CC[C@]12O the results were TEAD-YAP block 98.1*, MITF inh -9.4, FBW7 activator -0.3, GPR151 ag 5.7*!, GPR151 confirm -0.1 and GPR119 counter 108.8*.
Screening CCc1c(C)nc(N)nc1N1N=C1SCC(N)=O returned TEAD-YAP block -4.7, MITF inh 13.9, FBW7 activator 0.5, GPR151 ag 9.5*, GPR151 confirm -1.2 and GPR119 counter -7.8.
Screening C=C[C@H]1CN2CC[C@H]1C[C@H]2[C@H](O)c1ccnc2ccccc12 returned TEAD-YAP block 20.2, MITF inh -0.7, FBW7 activator -0.1, GPR151 ag 5.4*!, GPR151 confirm -0.7 and GPR119 counter 3.4.
For C=CCN1C(=O)/C(=C/c2ccc(Cl)cc2Cl)C(=O)NC1=S the results were TEAD-YAP block 3.6, MITF inh 9.1, FBW7 activator -0.5, GPR151 ag 9.1*, GPR151 confirm -0.8 and GPR119 counter -7.9.
CCCCCCOc1ccc(CN2CCN(CCO)CC2)cc1 was read as TEAD-YAP block -43.9, MITF inh 5.6, FBW7 activator 0.1, GPR151 ag 5.9*, GPR151 confirm 0.5 and GPR119 counter 8.8.
Cc1ccc(-n2c(/C=C/c3ccc(Br)cc3)nc3ccccc3c2=O)cc1 was read as TEAD-YAP block -8.5, MITF inh 6.9, FBW7 activator 0.0 and GPR151 ag -2.2.
For Cc1csc(NC(=O)c2cccn(Cc3ccc(Cl)cc3)c2=O)n1 the results were TEAD-YAP block -2.1, MITF inh 17.0, FBW7 activator -0.1, GPR151 ag 4.9*, GPR151 confirm -0.7 and GPR119 counter -15.8.
`O=C(O)c1c2c(nc3ccccc13)CCNC2` gave TEAD-YAP block -9.4, MITF inh -2.4, FBW7 activator 0.0, GPR151 ag 6.9*, GPR151 confirm 1.2 and GPR119 counter 7.8.
`COc1cc(CN2CCN(CCO)CC2)cc(OC)c1OC` gave TEAD-YAP block 9.6, MITF inh 1.2, FBW7 activator 0.0 and GPR151 ag 0.3.
For CCOC(=O)c1ccc(N2C(=S)NC3c4ccccc4OC2(C)C3C(=O)OCC)cc1 (configuration not stated) the results were TEAD-YAP block -4.1, MITF inh 19.8, FBW7 activator -0.4 and GPR151 ag -1.5.
`N#Cc1ccc(C(=O)Nc2cc(Br)ccc2C(=O)c2ccccc2)cc1` gave TEAD-YAP block 2.5, MITF inh 22.3, FBW7 activator -0.1 and GPR151 ag -1.5.
Screening O=c1c(CN2CC3CC(C2)c2cccc(=O)n2C3)coc2ccc(Cl)cc12 (configuration not stated) returned TEAD-YAP block 4.0, MITF inh -2.7, FBW7 activator -0.2 and GPR151 ag 1.1.
O=C(Cn1ncn2cccc2c1=O)N1CCC2(CC1)OCCO2 was read as TEAD-YAP block -11.5, MITF inh -5.7, FBW7 activator 0.1 and GPR151 ag 0.3.
Screening CN1CCN(c2ccc([N+](=O)[O-])cc2C(F)(F)F)CC1 returned TEAD-YAP block -2.1, MITF inh 5.3, FBW7 activator 0.1 and GPR151 ag 0.6.
`CC(=O)c1ccc(N2CCN(Cc3cccc(O)c3)CC2)cc1` gave TEAD-YAP block -2.7, MITF inh 30.8, FBW7 activator -0.2 and GPR151 ag 0.1.
NP(=O)(Oc1ccc(Cl)cc1)Oc1ccc(Cl)cc1 was read as TEAD-YAP block 6.5, MITF inh 15.8, FBW7 activator 0.2, GPR151 ag 6.3*, GPR151 confirm 2.2 and GPR119 counter 9.7.
`O=C1NC(=S)NC(=O)C1=Cc1ccc(I)o1` gave TEAD-YAP block 2.8, MITF inh 63.4*, FBW7 activator -1.7, GPR151 ag 5.7*, GPR151 confirm -1.1 and GPR119 counter -9.3.
Screening COc1ccc(Cc2nccc3cc(OC)c(OC)cc23)cc1OC returned TEAD-YAP block 3.8, MITF inh 6.2, FBW7 activator 0.1, GPR151 ag 5.8*!, GPR151 confirm 1.6 and GPR119 counter 12.7.
Screening CN1CCN(c2ccc([N+](=O)[O-])cc2C=O)CC1 returned TEAD-YAP block 1.0, MITF inh 12.7, FBW7 activator 0.0, GPR151 ag 5.9*, GPR151 confirm 0.6 and GPR119 counter 7.0.

Screening data deposited in PubChem by The Scripps Research Institute Molecular Screening Center.
